Assay results as given in the supplement of paper PMC10849652.
Of roughly 7,900 targets only a part is listed; those with a hit were picked by preference. About 0.6% of all pairs of compound and target were hits.

How the values were obtained:
Assay in all cases: log2 fold change, soluble protein after heating vs DMSO (PISA); higher = thermal stabilisation; K562 cells, 10 uM, 30 min; active = over 0.2 and 3.5 SD of the protein, either way, in both replicates (recomputed)
saracatinib = compound: CN1CCN(CCOc2cc(OC3CCOCC3)c3c(Nc4c(Cl)ccc5c4OCO5)ncnc3c2)CC1 [saracatinib]
Procedure, shortened: (§1)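 K562 cells (2×10^6 cells/mL) were treated with 10 μM compound for 30 min, and aliquots were heated for 3 min over 48°C-58°C. Pooled aliquots were extracted in PBS with 0.5% NP-40 at 4°C, and the supernatant after 21,000xg for 90 min was measured by TMTpro 16plex LC-MS/MS with channel sums equalised. Reported thermal stability, relative to control samples and from duplicates, is a log2 fold change.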

sotrastaurin = compound: CN1CCN(c2nc(C3=C(c4c[nH]c5ccccc45)C(=O)NC3=O)c3ccccc3n2)CC1 [sotrastaurin]
Procedure, shortened: as §1

Tubastatin A = compound: CN1CCc2c(c3ccccc3n2Cc2ccc(C(=O)NO)cc2)C1 [Tubastatin A]
Procedure, shortened: as §1

[1] = compound: CNC(=O)C1=CC=CC=C1NC2=NC(=NC=C2Cl)NC3=C(C=C(C=C3)N4CCOCC4)OC
Procedure, shortened: as §1

defactinib = compound: CNC(=O)c1ccc(Nc2ncc(C(F)(F)F)c(NCc3nccnc3N(C)S(C)(=O)=O)n2)cc1 [defactinib]
Procedure, shortened: as §1

rucaparib = compound: CNCc1ccc(-c2[nH]c3cc(F)cc4c3c2CCNC4=O)cc1 [rucaparib]
Procedure, shortened: as §1

[2] = compound: CNc1nc(-c2ccc3c(N)n[nH]c3c2)cc(N2C[C@@H](C(=O)NC3CCCCC3)CC[C@H]2C)n1
Procedure, shortened: as §1

encorafenib = compound: COC(=O)N[C@@H](C)CNc1nccc(-c2cn(C(C)C)nc2-c2cc(Cl)cc(NS(C)(=O)=O)c2F)n1 [encorafenib]
Procedure, shortened: as §1

[3] = compound: COC(=O)[C@H](CCSC)NC(=O)C1=C(C=C(C=C1)NC[C@H](CS)N)C2=CC=CC=C2
Procedure, shortened: as §1

[4] = compound: COC1=CC=C(C=C1)CN2C=CC3=C2C=C(C=C3)C(=O)NO
Procedure, shortened: as §1

filanesib = compound: CON(C)C(=O)N1N=C(c2cc(F)ccc2F)S[C@@]1(CCCN)c1ccccc1 [filanesib]
Procedure, shortened: as §1

idasanutlin = compound: COc1cc(C(=O)O)ccc1NC(=O)[C@@H]1N[C@@H](CC(C)(C)C)[C@](C#N)(c2ccc(Cl)cc2F)[C@H]1c1cccc(Cl)c1F [idasanutlin]
Procedure, shortened: as §1

alisertib = compound: COc1cc(Nc2ncc3c(n2)-c2ccc(Cl)cc2C(c2c(F)cccc2OC)=NC3)ccc1C(=O)O [alisertib]
Procedure, shortened: as §1

[5] = compound: COc1cc2nc(-c3cc(F)ccc3O)nc(N[C@@H]3CNC[C@H]3C(C)(C)O)c2cc1OC
Procedure, shortened: as §1

gefitinib = compound: COc1cc2ncnc(Nc3ccc(F)c(Cl)c3)c2cc1OCCCN1CCOCC1 [gefitinib]
Procedure, shortened: as §1

[6] = compound: COc1cccc2cc(-c3nc([C@H]4CC[C@H](C(=O)O)CC4)n4ncnc(N)c34)[nH]c12
Procedure, shortened: as §1

lapatinib = compound: CS(=O)(=O)CCNCc1ccc(-c2ccc3ncnc(Nc4ccc(OCc5cccc(F)c5)c(Cl)c4)c3c2)o1 [lapatinib]
Procedure, shortened: as §1

alvocidib = compound: CN1CC[C@H](c2c(O)cc(O)c3c(=O)cc(-c4ccccc4Cl)oc23)[C@H](O)C1 [alvocidib]
Procedure, shortened: as §1

zotarolimus = compound: CO[C@H]1C[C@@H]2CC[C@@H](C)[C@@](O)(O2)C(=O)C(=O)N2CCCC[C@H]2C(=O)O[C@H]([C@H](C)C[C@@H]2CC[C@H](n3cnnn3)[C@H](OC)C2)CC(=O)[C@H](C)/C=C(\C)[C@@H](O)[C@@H](OC)C(=O)[C@H](C)C[C@H](C)/C=C/C=C/C=C/1C [zotarolimus]
Procedure, shortened: as §1

pictilisib = compound: CS(=O)(=O)N1CCN(Cc2cc3nc(-c4cccc5[nH]ncc45)nc(N4CCOCC4)c3s2)CC1 [pictilisib]
Procedure, shortened: as §1

Measured: log2 fold change

SERINC1 (UniProt Q9NRX5)
Chain of UniProt Q9NRX5 (Q9NRX5 whole entry, looked up): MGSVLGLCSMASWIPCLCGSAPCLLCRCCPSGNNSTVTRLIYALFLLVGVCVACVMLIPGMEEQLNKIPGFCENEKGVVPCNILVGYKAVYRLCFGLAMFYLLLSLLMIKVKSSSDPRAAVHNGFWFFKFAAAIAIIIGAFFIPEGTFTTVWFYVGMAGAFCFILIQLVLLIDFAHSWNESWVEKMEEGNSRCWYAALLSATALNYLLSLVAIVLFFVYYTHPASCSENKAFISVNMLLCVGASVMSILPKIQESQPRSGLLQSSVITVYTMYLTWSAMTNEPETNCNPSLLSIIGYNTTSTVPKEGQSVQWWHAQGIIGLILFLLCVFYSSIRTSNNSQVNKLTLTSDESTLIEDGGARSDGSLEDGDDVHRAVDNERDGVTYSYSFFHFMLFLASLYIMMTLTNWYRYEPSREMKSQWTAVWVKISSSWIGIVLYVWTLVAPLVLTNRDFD
inactive: saracatinib 0.093 | sotrastaurin -0.053 | Tubastatin A -0.128 | [1] -0.008 | defactinib 0.031 | rucaparib -0.095 | [2] -0.088 | encorafenib -0.062 | [3] 0.055 | [4] 0.073 | filanesib -0.146 | idasanutlin 0.233 | alisertib 0.073 | [5] -0.208 | gefitinib -0.266 | [6] -0.167 | lapatinib -0.227

SCLT1 (UniProt Q96NL6)
Chain of UniProt Q96NL6 (Q96NL6 whole entry, looked up): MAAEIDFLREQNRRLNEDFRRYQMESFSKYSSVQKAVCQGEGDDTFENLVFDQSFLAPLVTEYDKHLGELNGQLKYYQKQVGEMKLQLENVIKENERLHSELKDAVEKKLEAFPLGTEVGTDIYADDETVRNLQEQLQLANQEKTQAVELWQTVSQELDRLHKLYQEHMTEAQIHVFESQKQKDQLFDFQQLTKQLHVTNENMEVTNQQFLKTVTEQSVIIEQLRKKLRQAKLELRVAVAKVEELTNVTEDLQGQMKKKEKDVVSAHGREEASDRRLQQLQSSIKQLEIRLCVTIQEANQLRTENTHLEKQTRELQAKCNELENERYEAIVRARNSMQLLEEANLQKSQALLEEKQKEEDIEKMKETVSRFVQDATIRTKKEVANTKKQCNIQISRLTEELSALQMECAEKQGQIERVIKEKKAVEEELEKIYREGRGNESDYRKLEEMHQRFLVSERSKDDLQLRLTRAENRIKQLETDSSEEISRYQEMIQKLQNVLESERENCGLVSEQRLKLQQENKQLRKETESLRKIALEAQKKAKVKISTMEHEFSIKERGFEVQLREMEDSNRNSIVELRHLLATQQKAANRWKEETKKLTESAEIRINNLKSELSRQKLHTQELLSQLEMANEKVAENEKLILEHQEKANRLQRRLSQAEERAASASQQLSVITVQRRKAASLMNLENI
active: [4] 0.433
inactive: saracatinib 0.073 | sotrastaurin -0.095 | alvocidib 0 | Tubastatin A 0.116 | defactinib -0.047 | [2] 0.121 | [3] -0.087 | filanesib -0.063 | zotarolimus 0.079 | alisertib -0.205 | gefitinib -0.022 | [6] 0.046 | pictilisib 0.185

RMDN2 isoform 2 (UniProt Q96LZ7)
Chain of UniProt Q96LZ7 (Q96LZ7 whole entry, looked up): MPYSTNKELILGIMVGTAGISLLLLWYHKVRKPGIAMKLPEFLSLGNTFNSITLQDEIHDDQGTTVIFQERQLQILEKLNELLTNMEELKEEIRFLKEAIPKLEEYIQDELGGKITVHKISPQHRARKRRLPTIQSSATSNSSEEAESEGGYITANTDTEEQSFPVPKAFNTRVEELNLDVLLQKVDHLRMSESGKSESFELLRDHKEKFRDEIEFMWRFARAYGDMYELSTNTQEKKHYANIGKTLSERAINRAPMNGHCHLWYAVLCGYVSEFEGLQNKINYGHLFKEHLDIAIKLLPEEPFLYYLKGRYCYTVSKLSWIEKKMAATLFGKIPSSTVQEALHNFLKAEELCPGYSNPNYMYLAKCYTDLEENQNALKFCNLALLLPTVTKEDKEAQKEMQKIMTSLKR
inactive: defactinib -0.218 | [3] -0.206 | [4] 0.008 | alisertib 0.389 | gefitinib -0.418 | [6] 0.191

SEMG2 (UniProt Q02383)
Chain of UniProt Q02383 (Q02383 whole entry, looked up): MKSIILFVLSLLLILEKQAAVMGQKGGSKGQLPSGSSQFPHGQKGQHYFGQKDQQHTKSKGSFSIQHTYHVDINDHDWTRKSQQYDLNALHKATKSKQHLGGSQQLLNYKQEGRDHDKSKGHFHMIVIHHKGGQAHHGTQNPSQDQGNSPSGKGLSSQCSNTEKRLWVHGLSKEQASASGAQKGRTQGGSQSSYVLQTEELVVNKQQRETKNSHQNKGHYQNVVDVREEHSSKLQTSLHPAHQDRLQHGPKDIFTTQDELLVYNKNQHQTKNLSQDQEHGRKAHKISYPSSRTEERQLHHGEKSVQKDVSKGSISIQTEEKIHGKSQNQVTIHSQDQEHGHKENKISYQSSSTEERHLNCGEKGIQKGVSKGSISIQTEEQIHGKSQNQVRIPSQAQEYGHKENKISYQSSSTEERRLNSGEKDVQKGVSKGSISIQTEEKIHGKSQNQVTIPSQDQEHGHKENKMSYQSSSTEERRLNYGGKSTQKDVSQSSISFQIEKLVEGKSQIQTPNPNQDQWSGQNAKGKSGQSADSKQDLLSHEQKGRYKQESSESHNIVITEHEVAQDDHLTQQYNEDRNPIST
inactive: sotrastaurin -0.016 | alvocidib 0.206 | Tubastatin A 0.025 | rucaparib -0.033 | encorafenib -0.011 | filanesib -0.002 | zotarolimus -0.021 | idasanutlin -0.135 | alisertib 0.005 | gefitinib -0.008 | [6] 0.063 | pictilisib -0.021

RAB3IL1 (UniProt E9PK89)
inactive: sotrastaurin -0.082 | alvocidib 0.009 | Tubastatin A -0.095 | [1] -0.011 | defactinib -0.016 | rucaparib -0.074 | encorafenib 0.084 | [3] 0.045 | [4] 0.031 | filanesib -0.22 | zotarolimus 0.093 | idasanutlin -0.035 | [5] 0.097 | gefitinib -0.034 | lapatinib 0.063 | pictilisib -0.075

SDCBP isoform 2 (UniProt O00560)
inactive: saracatinib -0.175 | sotrastaurin 0.042 | Tubastatin A -0.301 | [1] 0.115 | rucaparib -0.036 | encorafenib 0.032 | filanesib -0.08 | alisertib -0.236 | [5] 0.045 | gefitinib -0.054 | [6] 0.034 | lapatinib -0.04 | pictilisib 0.228
active: [2] -0.756

RELA (UniProt Q04206)
Chain of UniProt Q04206 (Q04206 whole entry, looked up): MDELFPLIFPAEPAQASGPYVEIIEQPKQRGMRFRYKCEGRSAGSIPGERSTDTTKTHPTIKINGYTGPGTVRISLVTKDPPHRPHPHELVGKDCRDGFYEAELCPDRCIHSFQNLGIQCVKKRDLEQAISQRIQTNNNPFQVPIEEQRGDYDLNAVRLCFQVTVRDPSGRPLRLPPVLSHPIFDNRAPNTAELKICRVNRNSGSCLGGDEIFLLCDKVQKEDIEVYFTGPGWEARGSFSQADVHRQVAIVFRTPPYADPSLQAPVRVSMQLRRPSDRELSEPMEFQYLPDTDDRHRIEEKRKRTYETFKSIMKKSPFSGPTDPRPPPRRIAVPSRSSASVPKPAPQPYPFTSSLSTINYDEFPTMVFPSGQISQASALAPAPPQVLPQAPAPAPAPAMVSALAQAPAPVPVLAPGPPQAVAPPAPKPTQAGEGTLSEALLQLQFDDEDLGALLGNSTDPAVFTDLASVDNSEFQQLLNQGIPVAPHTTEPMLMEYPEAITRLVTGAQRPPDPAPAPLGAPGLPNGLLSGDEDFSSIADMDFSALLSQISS
inactive: saracatinib 0.027 | sotrastaurin -0.036 | Tubastatin A -0.017 | [1] 0.032 | defactinib -0.077 | rucaparib -0.026 | [2] -0.029 | encorafenib 0.044 | [3] -0.011 | [4] 0.025 | filanesib -0.002 | zotarolimus 0.024 | idasanutlin -0.039 | alisertib -0.028 | [5] -0.031 | gefitinib 0.023 | [6] 0.005 | lapatinib 0.012 | pictilisib -0.007

RUNX1 isoform 8 (UniProt Q01196)
Chain of UniProt Q01196 (Q01196 whole entry, looked up): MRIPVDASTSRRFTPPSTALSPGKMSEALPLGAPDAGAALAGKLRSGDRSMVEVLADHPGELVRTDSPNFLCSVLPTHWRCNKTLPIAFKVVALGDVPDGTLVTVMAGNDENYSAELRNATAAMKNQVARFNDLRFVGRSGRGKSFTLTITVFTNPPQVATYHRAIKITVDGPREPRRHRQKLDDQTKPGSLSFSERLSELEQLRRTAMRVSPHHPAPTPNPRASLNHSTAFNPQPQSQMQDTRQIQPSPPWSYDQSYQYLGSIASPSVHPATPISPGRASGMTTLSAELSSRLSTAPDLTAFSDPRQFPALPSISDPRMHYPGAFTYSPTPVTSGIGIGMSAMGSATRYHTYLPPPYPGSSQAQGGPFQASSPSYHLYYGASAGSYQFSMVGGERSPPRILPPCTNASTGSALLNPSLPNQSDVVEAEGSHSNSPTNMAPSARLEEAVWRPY
inactive: saracatinib -0.025 | sotrastaurin -0.132 | [1] -0.046 | defactinib 0.01 | rucaparib 0.024 | [2] 0.014 | encorafenib 0.183 | [3] 0.047 | [4] -0.055 | filanesib -0.084 | idasanutlin 0.075 | alisertib -0.292 | [5] 0.053 | gefitinib -0.074 | [6] -0.011 | lapatinib -0.001 | pictilisib 0.24

SAP30 (UniProt O75446)
Chain of UniProt O75446 (O75446 whole entry, looked up): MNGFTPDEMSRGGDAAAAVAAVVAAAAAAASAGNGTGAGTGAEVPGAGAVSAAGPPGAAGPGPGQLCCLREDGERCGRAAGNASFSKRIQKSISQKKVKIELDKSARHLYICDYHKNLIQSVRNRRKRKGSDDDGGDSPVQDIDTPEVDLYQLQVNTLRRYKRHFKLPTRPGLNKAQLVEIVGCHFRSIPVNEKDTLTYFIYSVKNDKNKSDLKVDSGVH
inactive: saracatinib -0.018 | sotrastaurin -0.185 | alvocidib -0.035 | [1] 0.121 | defactinib -0.003 | [2] 0.014 | [3] 0.044 | [4] 0.089 | filanesib 0.044 | zotarolimus 0.047 | idasanutlin 0.024 | alisertib -0.015 | [5] -0.059 | gefitinib 0.003 | [6] -0.095 | lapatinib -0.035 | pictilisib -0.068

RBM26 isoform 3 (UniProt Q5T8P6)
inactive: sotrastaurin -0.052 | filanesib 0.004 | idasanutlin 0.167

RAB3D (UniProt O95716)
Chain of UniProt O95716 (O95716 whole entry, looked up): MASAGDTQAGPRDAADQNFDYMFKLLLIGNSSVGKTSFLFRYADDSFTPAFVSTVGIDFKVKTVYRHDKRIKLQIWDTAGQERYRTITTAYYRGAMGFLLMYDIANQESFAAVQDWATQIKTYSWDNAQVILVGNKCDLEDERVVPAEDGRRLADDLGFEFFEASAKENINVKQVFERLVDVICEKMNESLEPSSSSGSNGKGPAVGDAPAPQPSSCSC
inactive: saracatinib 0.295 | alvocidib 0.126 | Tubastatin A 0.024 | [1] 0.022 | defactinib 0.064 | rucaparib -0.021 | [2] -0.016 | encorafenib -0.043 | [3] -0.094 | zotarolimus -0.08 | idasanutlin 0.026 | alisertib 0.007 | [5] 0.002 | gefitinib 0.243 | [6] -0.07 | lapatinib 0.002 | pictilisib -0.153

RPS6KA3 (UniProt P51812)
Chain of UniProt P51812 (P51812 whole entry, looked up): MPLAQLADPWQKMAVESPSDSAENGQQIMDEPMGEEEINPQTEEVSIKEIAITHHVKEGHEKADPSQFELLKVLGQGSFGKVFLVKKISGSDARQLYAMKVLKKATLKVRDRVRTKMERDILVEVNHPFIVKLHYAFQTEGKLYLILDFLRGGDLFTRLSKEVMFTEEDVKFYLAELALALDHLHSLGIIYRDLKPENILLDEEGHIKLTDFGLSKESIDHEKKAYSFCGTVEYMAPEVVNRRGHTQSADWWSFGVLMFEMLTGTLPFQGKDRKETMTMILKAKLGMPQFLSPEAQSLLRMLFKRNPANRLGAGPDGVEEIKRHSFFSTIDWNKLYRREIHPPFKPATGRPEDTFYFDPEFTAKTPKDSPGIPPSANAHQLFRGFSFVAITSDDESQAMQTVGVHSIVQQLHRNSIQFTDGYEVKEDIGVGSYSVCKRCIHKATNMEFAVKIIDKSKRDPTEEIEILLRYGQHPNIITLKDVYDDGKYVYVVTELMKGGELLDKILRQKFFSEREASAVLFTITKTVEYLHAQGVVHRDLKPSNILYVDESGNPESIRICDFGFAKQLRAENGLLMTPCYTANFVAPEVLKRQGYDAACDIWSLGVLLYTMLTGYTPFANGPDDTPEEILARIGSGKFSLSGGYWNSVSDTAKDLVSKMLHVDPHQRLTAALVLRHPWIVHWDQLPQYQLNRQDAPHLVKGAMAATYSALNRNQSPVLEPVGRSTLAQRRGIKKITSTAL
inactive: saracatinib 0.021 | sotrastaurin -0.049 | alvocidib -0.046 | Tubastatin A 0.019 | defactinib -0.148 | rucaparib 0.006 | [2] -0.049 | encorafenib -0.01 | [3] -0.027 | [4] -0.013 | filanesib 0 | zotarolimus 0.033 | idasanutlin -0.008 | [5] -0.221 | gefitinib -0.033 | [6] 0.013 | lapatinib 0.011 | pictilisib -0.011

RPS3A (UniProt D6R9B6)
inactive: saracatinib -0.125 | sotrastaurin 0.202 | Tubastatin A 0.051 | [2] -0.086 | filanesib 0.228 | idasanutlin 0.079

RNF26 (UniProt Q9BY78)
inactive: defactinib 0.119 | [3] 0.292 | pictilisib 0.065

SF3B5 (UniProt Q9BWJ5)
Chain of UniProt Q9BWJ5 (Q9BWJ5 whole entry, looked up): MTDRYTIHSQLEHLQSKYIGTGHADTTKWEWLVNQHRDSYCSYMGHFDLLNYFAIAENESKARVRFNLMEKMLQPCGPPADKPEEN
inactive: saracatinib -0.382 | sotrastaurin 0.055 | Tubastatin A 0.048 | [1] 0.023 | defactinib -0.039 | rucaparib 0.086 | [2] -0.015 | encorafenib -0.025 | [3] 0.061 | [4] 0.19 | filanesib 0.2 | idasanutlin 0.085 | alisertib -0.122 | [5] -0.026 | gefitinib 0.027 | [6] 0.044 | lapatinib -0.051 | pictilisib -0.069

RNF41 (UniProt Q9H4P4)
inactive: rucaparib -0.087 | encorafenib -0.016 | idasanutlin -0.031

RPS19 (UniProt M0R2L9)
inactive: Tubastatin A -0.186 | idasanutlin -0.034 | alisertib -0.463 | [5] -0.158 | gefitinib 0.375 | [6] -0.331 | lapatinib -0.341

RNF220 isoform 3 (UniProt Q5VTB9)
Chain of UniProt Q5VTB9 (Q5VTB9 whole entry, looked up): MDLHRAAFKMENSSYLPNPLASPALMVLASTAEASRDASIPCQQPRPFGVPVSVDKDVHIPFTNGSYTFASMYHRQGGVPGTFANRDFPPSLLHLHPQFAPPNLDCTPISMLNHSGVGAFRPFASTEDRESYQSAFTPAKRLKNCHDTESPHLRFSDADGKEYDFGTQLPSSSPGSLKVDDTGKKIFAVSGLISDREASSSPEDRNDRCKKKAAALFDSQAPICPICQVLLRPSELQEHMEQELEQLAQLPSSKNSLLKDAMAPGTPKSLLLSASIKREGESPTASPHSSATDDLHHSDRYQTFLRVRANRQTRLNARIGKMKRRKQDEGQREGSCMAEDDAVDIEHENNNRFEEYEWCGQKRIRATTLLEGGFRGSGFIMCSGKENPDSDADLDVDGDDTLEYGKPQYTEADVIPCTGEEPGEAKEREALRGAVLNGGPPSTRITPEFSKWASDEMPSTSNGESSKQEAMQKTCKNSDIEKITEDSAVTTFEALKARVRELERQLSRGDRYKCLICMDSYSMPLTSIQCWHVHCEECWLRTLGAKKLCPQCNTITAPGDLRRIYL
inactive: [1] -0.067 | idasanutlin 0.073 | [5] -0.153 | lapatinib 0.261
